This note sets out measurements from PubChem BioAssay (Tox21).

Inconclusive results are not listed. Unmarked numbers belong to inactive results. The source made the active and inactive calls. The call rests on the fitted dose curve; in most records, active means well fitted curve in the direction sought with a large enough effect in the repeat runs; inconclusive means weak or mixed curves; inactive means no such curve, though single readings can be large; an effect the other way counts as inactive or inconclusive.
On the % scale 0 is the no-effect control and ±100 the full control effect.

A short description of one assay: qHTS RealTime-Glo MT Cell Viability Assay in HEK293 cells - 24 hour (AID 1224886). Further: top concentration of the series differs between compounds; nearly all actives have a fitted effect of over 50% in size. The settings on record: RealTime-Glo luminescence; series mostly up to 76.8 µM; activity change, negative = cytotoxicity: at the top concentration. The procedure, abridged:
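Cells + reagent dispensed (600 cells/well, HEK293) → 5 h at 37 C/5% CO2 → 23 nL compound in DMSO pinned → 40 h at 37 C → luminescence read at 0, 8, 16, 24, 32, 40 h.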
(In general: qHTS replaces the single test concentration by a dilution series.)
Turning to `CCOCCOCCOCC`, the “activity change, negative = cytotoxicity” value was 0.197%.

With `CC1=C(C(=O)O)N2C(=O)[C@@H](NC(=O)[C@H](N)c3ccc(O)cc3)[C@H]2SC1`, the “activity change, negative = cytotoxicity” value is 12.3% [at 35.3 µM].

In the case of `CC(C)CC(=O)O`, the “activity change, negative = cytotoxicity” value was 9.67%.

With `CC(COC(C)(C)C)OCCCO` (configuration not stated), the “activity change, negative = cytotoxicity” value was -19.3%.

As for `CC(C)CCCCOC(=O)c1ccccc1C(=O)OCCCCC(C)C`, the “activity change, negative = cytotoxicity” value was 0.706%.

Turning to `CC(CO)c1ccccc1` (configuration not stated), the “activity change, negative = cytotoxicity” value was -1.15%.

Take `CC(=O)NCc1c(I)c(NC(C)=O)c(I)c(C(=O)O)c1I`: the “activity change, negative = cytotoxicity” value was 0.0179% [at 35.3 µM].

Turning to `O=C(OCC(COC(=O)c1cccnc1)(COC(=O)c1cccnc1)COC(=O)c1cccnc1)c1cccnc1`, the “activity change, negative = cytotoxicity” value is 7.08% [at 35.3 µM].

`CCOC(=O)c1ccc(OC(=O)CCCCCN=C(N)N)cc1`: the “activity change, negative = cytotoxicity” value is -17.5% [at 35.3 µM].

As for `CC(C)(C)c1n[nH]c(=S)n(N)c1=O`, the “activity change, negative = cytotoxicity” value was 1.37%.

In the case of `CC(C)C(=O)OCCc1ccccc1`, the “activity change, negative = cytotoxicity” value is 0.221%.

For the compound `CC(=O)Nc1ccc(S(=O)(=O)Cl)cc1`, the “activity change, negative = cytotoxicity” value was -3.96%.

Regarding `CCCCOC(=O)c1ccccc1`, the “activity change, negative = cytotoxicity” value was 2.68%.

Turning to `CCCCCCN`, the “activity change, negative = cytotoxicity” value is 8.21%.

For `Cc1ccccc1OCC(O)CO` (configuration not stated), the “activity change, negative = cytotoxicity” value is 5.65% [at 35.3 µM].

`COC(=O)C1CC(=O)C(C(=O)OC)CC1=O` (configuration not stated): the activity change, negative = cytotoxicity was 0.682% [at 6.97 µM].

Take `BrCc1cccc(Oc2ccccc2)c1`: the “activity change, negative = cytotoxicity” value was -0.28%.

Consider `Cc1cccc(OCC(O)CNC(C)(C)C)c1C` (configuration not stated), for which the “activity change, negative = cytotoxicity” value is 1.46% [at 35.3 µM].

Turning to `OCCC(F)(F)C(F)(F)C(F)(F)C(F)(F)C(F)(F)C(F)(F)C(F)(F)C(F)(F)F`, the “activity change, negative = cytotoxicity” value was 27.1%.

The nature of a further assay: qHTS RealTime-Glo MT Cell Viability Assay in HEK293 cells - 8 hour (AID 1224887). Further: nearly all actives have a fitted effect of over 50% in size. Further: potency means the concentration at half of the fitted maximal effect. On activity change, negative = cytotoxicity: top concentration of the series differs between compounds. The settings on record: RealTime-Glo luminescence; series mostly up to 76.8 µM; activity change, negative = cytotoxicity: at the top concentration. The procedure, abridged:
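Nonlytic bioluminescent viability monitoring. HEK293 at 600 cells/well with reagent; 5 h settle; compound transfer by pintool; plates held at 37 C and read at set time points.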
Consider `OCCCCC(O)CO` (configuration not stated), for which the “activity change, negative = cytotoxicity” value is 4.13%.

As for `Cc1cccc2nccnc12`, the “activity change, negative = cytotoxicity” value is 13.7%.

For `CN(C)C(=O)CNC(=O)Cc1ccccc1`, the “activity change, negative = cytotoxicity” value was 0.634% [at 35.3 µM].

On to `CN(CCOc1ccc(NS(C)(=O)=O)cc1)CCc1ccc(NS(C)(=O)=O)cc1`, for which the “activity change, negative = cytotoxicity” value was 12.7% [at 35.3 µM].

As for `C=CC(OCC)OCC`, the “activity change, negative = cytotoxicity” value was 4.54%.

With `CCCCCCCCSCC`, the “activity change, negative = cytotoxicity” value was 28.9%.

For `Cc1[nH]cnc1-c1ccc(Cl)cc1`, the “activity change, negative = cytotoxicity” value was 5.65% [at 35.3 µM].

On to `c1ccc2c(c1)ccc1c3ccccc3ccc21`, for which the “activity change, negative = cytotoxicity” value was 9.11% [at 35.3 µM].

Take `NS(=O)(=O)c1cc2c(cc1Cl)CN(C1CCCCC1)C2=O`: the Potency is 9.52 µM (active).

Regarding `Oc1cn2c(n1)Nc1ccc(Cl)c(Cl)c1C2`, the activity change, negative = cytotoxicity is 1.19% [at 15.8 µM].

Turning to `CCOC(=O)c1ncn2c1CN(C)C(=O)c1cc(F)ccc1-2`, the “activity change, negative = cytotoxicity” value is -15% [at 35.3 µM].

As to `CN1C(C)(C)CCCC1(C)C`, the “activity change, negative = cytotoxicity” value is -0.304% [at 35.3 µM].

Consider `CC(C)(C)c1cc(CCC(=O)NN)cc(C(C)(C)C)c1O`, for which the “activity change, negative = cytotoxicity” value was 4.97%.

On to `C[Si](C)=O`, for which the activity change, negative = cytotoxicity was -1.9% [at 6.97 µM].

In the case of `CCc1ccc(C=O)cc1`, the “activity change, negative = cytotoxicity” value is 2.39%.

Turning to `CC(=O)OC(C)OC(=O)C(C)c1ccc(-c2ccccc2)c(F)c1` (configuration not stated), the “activity change, negative = cytotoxicity” value was 12.1% [at 35.3 µM].

On to `COP(=O)(OC)OC(c1ccc(Cl)cc1)P(=O)(OC)OC` (configuration not stated), for which the “activity change, negative = cytotoxicity” value is 16.2% [at 35.3 µM].

On to `CCOCCOCCOCC`, for which the “activity change, negative = cytotoxicity” value was 13.1%.

As for `CC1=C(C(=O)O)N2C(=O)[C@@H](NC(=O)[C@H](N)c3ccc(O)cc3)[C@H]2SC1`, the “activity change, negative = cytotoxicity” value was 8.37% [at 35.3 µM].

Turning to `COc1ccc2c(c1OC)C(=O)O[C@@H]2[C@H]1c2c(cc3c(c2OC)OCO3)CCN1C`, the “activity change, negative = cytotoxicity” value was -6.2% [at 35.3 µM].

With `CC(C)CC(=O)O`, the “activity change, negative = cytotoxicity” value is 4.37%.

Consider `CC(COC(C)(C)C)OCCCO` (configuration not stated), for which the “activity change, negative = cytotoxicity” value was 12.5%.

Take `CC(C)CCCCOC(=O)c1ccccc1C(=O)OCCCCC(C)C`: the “activity change, negative = cytotoxicity” value is 1.8%.

With `CC(CO)c1ccccc1` (configuration not stated), the “activity change, negative = cytotoxicity” value is 0.856%.

`CC(=O)NCc1c(I)c(NC(C)=O)c(I)c(C(=O)O)c1I`: the “activity change, negative = cytotoxicity” value was 3.89% [at 35.3 µM].

For the compound `O=C(OCC(COC(=O)c1cccnc1)(COC(=O)c1cccnc1)COC(=O)c1cccnc1)c1cccnc1`, the “activity change, negative = cytotoxicity” value is 2.92% [at 35.3 µM].

For the compound `CCOC(=O)c1ccc(OC(=O)CCCCCN=C(N)N)cc1`, the “activity change, negative = cytotoxicity” value was -14.4% [at 35.3 µM].

With `CC(C)(C)c1n[nH]c(=S)n(N)c1=O`, the “activity change, negative = cytotoxicity” value was 1.06%.

With `CC(C)C(=O)OCCc1ccccc1`, the “activity change, negative = cytotoxicity” value was 3.49%.

For the compound `CC(=O)Nc1ccc(S(=O)(=O)Cl)cc1`, the “activity change, negative = cytotoxicity” value was 3.16%.

For the compound `CCCCOC(=O)c1ccccc1`, the “activity change, negative = cytotoxicity” value was 1.08%.

With `CCCCCCN`, the “activity change, negative = cytotoxicity” value is 0.695%.

As to `Cc1ccccc1OCC(O)CO` (configuration not stated), the “activity change, negative = cytotoxicity” value is -7.08% [at 35.3 µM].

Turning to `COC(=O)C1CC(=O)C(C(=O)OC)CC1=O` (configuration not stated), the activity change, negative = cytotoxicity was 5.57% [at 6.97 µM].

Take `BrCc1cccc(Oc2ccccc2)c1`: the “activity change, negative = cytotoxicity” value was 0.0287%.

In the case of `Cc1cccc(OCC(O)CNC(C)(C)C)c1C` (configuration not stated), the “activity change, negative = cytotoxicity” value was -0.0354% [at 35.3 µM].

For `OCCC(F)(F)C(F)(F)C(F)(F)C(F)(F)C(F)(F)C(F)(F)C(F)(F)C(F)(F)F`, the “activity change, negative = cytotoxicity” value was 11.7%.

Another assay can be described thus: A CellTox Green Cytotoxicity Assay to monitor cytotoxicity in HEK293 cells - 16 hour (AID 1224888). Further: nearly all actives have a fitted effect of over 35% in size. The settings on record: CellTox Green fluorescence, hits give high values; series mostly up to 76.8 µM; activity change: at the top concentration. The procedure, abridged:
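Cytotoxicity was tracked continuously in HEK293 cells by a DNA-binding dye excluded from viable cells. Compounds were transferred in DMSO 5 h after seeding; fluorescence was recorded at intervals up to 40 h.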
`OCCCCC(O)CO` (configuration not stated): the “activity change” value was -13.3%.

For the compound `CN(C)C(=O)CNC(=O)Cc1ccccc1`, the “activity change” value was -4.37% [at 35.3 µM].

Turning to `CN(CCOc1ccc(NS(C)(=O)=O)cc1)CCc1ccc(NS(C)(=O)=O)cc1`, the “activity change” value is -0.946% [at 35.3 µM].

Take `C=CC(OCC)OCC`: the “activity change” value was 3.58%.

Turning to `CCCCCCCCSCC`, the “activity change” value is -0.955%.

On to `Cc1[nH]cnc1-c1ccc(Cl)cc1`, for which the “activity change” value was -4.39% [at 35.3 µM].

On to `c1ccc2c(c1)ccc1c3ccccc3ccc21`, for which the “activity change” value is -0.475% [at 35.3 µM].

`NS(=O)(=O)c1cc2c(cc1Cl)CN(C1CCCCC1)C2=O`: the “activity change” value was -1.48% [at 35.3 µM].

For `Oc1cn2c(n1)Nc1ccc(Cl)c(Cl)c1C2`, the activity change was -3.07% [at 15.8 µM].

For `CCOC(=O)c1ncn2c1CN(C)C(=O)c1cc(F)ccc1-2`, the “activity change” value was -5.26% [at 35.3 µM].

On to `CN1C(C)(C)CCCC1(C)C`, for which the “activity change” value is 1.38% [at 35.3 µM].

Regarding `CC(C)(C)c1cc(CCC(=O)NN)cc(C(C)(C)C)c1O`, the “activity change” value was 4.86%.

`C[Si](C)=O`: the activity change was 1.45% [at 6.97 µM].

`CCc1ccc(C=O)cc1`: the “activity change” value was 6.41%.

With `CC(=O)OC(C)OC(=O)C(C)c1ccc(-c2ccccc2)c(F)c1` (configuration not stated), the “activity change” value is -3.68% [at 35.3 µM].

In the case of `COP(=O)(OC)OC(c1ccc(Cl)cc1)P(=O)(OC)OC` (configuration not stated), the “activity change” value is 3% [at 35.3 µM].

For `CCOCCOCCOCC`, the “activity change” value is -6.77%.

In the case of `CC1=C(C(=O)O)N2C(=O)[C@@H](NC(=O)[C@H](N)c3ccc(O)cc3)[C@H]2SC1`, the “activity change” value was 5.1% [at 35.3 µM].

`COc1ccc2c(c1OC)C(=O)O[C@@H]2[C@H]1c2c(cc3c(c2OC)OCO3)CCN1C`: the “activity change” value was -5.67% [at 35.3 µM].

On to `CC(C)CC(=O)O`, for which the “activity change” value is -0.171%.

On to `CC(COC(C)(C)C)OCCCO` (configuration not stated), for which the “activity change” value was -14.5%.

In the case of `CC(C)CCCCOC(=O)c1ccccc1C(=O)OCCCCC(C)C`, the “activity change” value was -7.82%.

In the case of `CC(CO)c1ccccc1` (configuration not stated), the “activity change” value is -2.44%.

`CC(=O)NCc1c(I)c(NC(C)=O)c(I)c(C(=O)O)c1I`: the “activity change” value was -2.56% [at 35.3 µM].

Take `O=C(OCC(COC(=O)c1cccnc1)(COC(=O)c1cccnc1)COC(=O)c1cccnc1)c1cccnc1`: the “activity change” value is 2.82% [at 35.3 µM].

With `CCOC(=O)c1ccc(OC(=O)CCCCCN=C(N)N)cc1`, the “activity change” value is -9.03% [at 35.3 µM].

As to `CC(C)(C)c1n[nH]c(=S)n(N)c1=O`, the “activity change” value was 5.04%.

On to `CC(C)C(=O)OCCc1ccccc1`, for which the “activity change” value was 14.6%.

`CC(=O)Nc1ccc(S(=O)(=O)Cl)cc1`: the “activity change” value is -1.79%.

Turning to `CCCCOC(=O)c1ccccc1`, the “activity change” value was 1.9%.

For the compound `CCCCCCN`, the “activity change” value is -0.059%.

Regarding `Cc1ccccc1OCC(O)CO` (configuration not stated), the “activity change” value was -1.11% [at 35.3 µM].

For the compound `COC(=O)C1CC(=O)C(C(=O)OC)CC1=O` (configuration not stated), the activity change is 2.56% [at 6.97 µM].

For `BrCc1cccc(Oc2ccccc2)c1`, the “activity change” value is 7.65%.

For the compound `Cc1cccc(OCC(O)CNC(C)(C)C)c1C` (configuration not stated), the “activity change” value is -3.18% [at 35.3 µM].

Consider `OCCC(F)(F)C(F)(F)C(F)(F)C(F)(F)C(F)(F)C(F)(F)C(F)(F)C(F)(F)F`, for which the “activity change” value is 3.92%.
